# Most compounds without a hit are left out; they make up all but 2.3% or so of the library.
# V-ATPase pH: regulators of yeast V-ATPase proton transport; actives 0.37% (n = 350,000); AID 504577; S. cerevisiae, pHLuorin cytosolic pH fluorescence; response, % at 10 µM; in the data active = response mostly above about 7.3%, no sharp cut-off; inactive = mostly below about 5.4%; note: actives read high
# KLK7 zymogen act: proKLK7 (human) activation, primary screen. purified proKLK7, EDANS-DABCYL substrate fluorescence; 100% is mature enzyme control, 0% vehicle. activation, % at 7 µM. actives 0.9% (n = 370,000). AID 652039;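 active = activation above the mean of all tested compounds plus 3 SD, computed per campaign excluding outliers beyond control limits, cut at about 13% in these data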
# ADAM10 inh: ADAM10 inhibition, QFRET primary screen; O14672; recombinant ADAM10, EDANS/DABCYL FRET peptide cleavage, 3 h; inhibition, % at 7 µM; actives 0.62% (n = 370,000);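 active = inhibition above a per-campaign cutoff equal to the mean of compounds falling between control-based bounds plus 3 SD, cut at about 20% in these data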;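 note: 0% = DMSO wells while the 100% control is not disclosed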
# Target sequence (O14672 214-748 limits assumed): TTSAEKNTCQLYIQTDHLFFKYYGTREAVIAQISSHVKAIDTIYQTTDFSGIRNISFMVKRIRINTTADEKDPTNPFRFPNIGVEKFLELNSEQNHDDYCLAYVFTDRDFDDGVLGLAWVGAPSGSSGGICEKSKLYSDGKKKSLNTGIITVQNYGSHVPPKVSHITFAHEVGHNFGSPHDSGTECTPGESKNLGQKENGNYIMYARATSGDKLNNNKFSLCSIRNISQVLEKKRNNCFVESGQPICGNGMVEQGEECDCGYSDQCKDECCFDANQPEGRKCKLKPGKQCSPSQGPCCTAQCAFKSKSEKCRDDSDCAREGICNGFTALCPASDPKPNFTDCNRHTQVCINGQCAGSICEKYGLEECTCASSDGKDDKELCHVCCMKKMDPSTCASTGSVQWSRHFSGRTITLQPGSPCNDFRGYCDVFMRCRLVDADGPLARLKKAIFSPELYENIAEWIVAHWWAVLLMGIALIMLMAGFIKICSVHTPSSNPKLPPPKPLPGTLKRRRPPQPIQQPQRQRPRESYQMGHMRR
# ADAM17 inh: inhibitors of human ADAM17; P78536; recombinant ADAM17, EDANS/DABCYL FRET peptide cleavage; inhibition, % at 6.95 µM; actives 0.83% (n = 370,000);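 active = inhibition above the mean of compounds lying between control limits plus 3 SD, set per campaign, cut at about 8.5% in these data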;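 note: 0% = DMSO-only wells as the low control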
# An asterisk follows results filed as active; i = inactive; . = no result shown.
SMILES,V-ATPase pH,KLK7 zymogen act,ADAM10 inh,ADAM17 inh
Cc1ccc2c(c1)N(C(=O)CSc1nncn1C)C(C)(C)c1ssc(=S)c1-2,-2.0,0.9,15.0,8.8*
CCS(=O)(=O)N1Cc2ccccc2CC1C(=O)N(C)Cc1ccc(OC)c(F)c1 (stereo unspecified),14.9*,-0.5,-2.5,-4.6
CCC(=O)N(c1nnc(SCC(=O)c2ccc[nH]2)s1)C1CC1,18.1*,-0.1,-15.4,-2.6
Cc1ccc(C2=CC(c3ccccc3)n3ncnc3N2)cc1 (stereo unspecified),1.3,53.4*,i,-164.4
CC(C)(C)C1=Nn2c(nnc2-c2ccc(C(C)(C)C)cc2)SC1,.,0.5,-0.5,-2.5
CC1CCCN(c2sc(S(C)(=O)=O)nc2S(=O)(=O)c2ccc(Cl)cc2)C1 (stereo unspecified),0.3,0.1,2.4,-1.3
CCOC(=O)C1Nc2ccc(C(F)(F)F)cc2C2c3ccccc3CC12 (stereo unspecified),-0.5,20.9*,-0.9,-1.9
COC(=O)C[C@@H]1CC[C@H]2[C@H](COc3ccc(NC(=O)Nc4cccc(C#N)c4)cc3C(=O)N2C)O1,.,0.2,0.5,1.0
COc1ccc(CN2CCOCCOCCOCC2)cc1,14.5*,-0.4,3.5,-2.4
CC(=O)Nc1ccc(NC(=O)C(C)OC(=O)c2cccc(S(=O)(=O)N3CCCCCC3)c2)cc1 (stereo unspecified),15.3*,-0.2,-10.6,0.8
COC(=O)[C@]12C[C@H](CC(=O)N3CCOCC3)C(=O)N(CCC3=CCCCC3)C1=C[C@H](C1CCCC1)O[C@@H]2C,.,0.5,4.0,0.5
O=C(C1CCN(c2ncnc3c2sc2cccc(F)c23)CC1)N1CCN(Cc2ccccc2)CC1,.,-2.4,-31.4,-8.2
C[C@H]1[C@@H](OC(=O)NCc2ccccc2Cl)CC[C@@]23CCCN2C(=O)CCC[C@@H]13,.,.,-12.0,-6.5
COc1ccccc1NC(=O)C(C)OC(=O)Cc1n[nH]c(=O)c2ccccc12 (stereo unspecified),16.1*,-0.1,-10.5,-3.3
CCc1nc2ccccc2c(C(=O)OCC(=O)Nc2cccc(S(=O)(=O)NC3=NCCCCC3)c2)c1C,0.7,0.8,15.2,6.0
COc1cccc(NC(=S)NCCC(c2ccccc2)c2ccccc2)c1,1.7,0.2,17.4,7.4
CCNC(=O)NC(=O)COC(=O)c1ccccc1SCC(=O)NC(=O)NCC,-2.4,39.4*,i,-244.3
CCOc1ccc(-n2c(COc3ccccc3)nnc2SCC(=O)Nc2ccc3c(c2)OCCO3)cc1,.,-0.2,16.6,6.9
COc1ccc(NC(=S)NCc2ccccc2Cl)c(OC)c1,20.7*,-0.4,-3.0,-3.1
CCOC(=O)[C@]12CCCC=C1N(Cc1ccc(OC)cc1)C(=O)[C@@H]2CC(=O)NCCCN1CCCC1=O,.,0.6,-4.4,-3.2
O=C(Nc1ccc(-c2ccc([N+](=O)[O-])cc2)cc1)c1ccccc1F,-1.7,0.1,0.8,-3.0
COC(=O)Cc1csc(NC(=O)CSc2nncn2C)n1,.,0.2,-4.1,-3.9
O=C1C2C3C=CC(C3)C2C(=O)N1/N=C/c1cn(Cc2ccccc2)c2ccccc12 (stereo unspecified),13.5*,0.5,-2.2,-2.7
O=C(NCC1COCCO1)C1CCN(S(=O)(=O)c2cccc3ccccc23)CC1 (stereo unspecified),.,-0.3,-4.8,4.2
NC(=NCCc1c[nH]c2ccccc12)NS(=O)(=O)c1ccc(F)cc1,-5.6,-0.9,0.4,-1.0
SMILES,V-ATPase pH,KLK7 zymogen act,ADAM10 inh,ADAM17 inh
CCC(=O)Nc1ccc(C(=O)Cn2ncc(Cl)c(Cl)c2=O)cc1,10.9*,0.2,2.3,-0.9
CCc1ccccc1NC1=NCC(=O)N1Cc1ccccc1,16.5*,-0.8,-4.9,-3.0
COc1cccc(CNc2ncc(Br)cc2Br)c1O,0.2,-0.3,15.0,4.1
N#Cc1ccc(NC(=O)OC2CCC23CCC(c2ccccc2)CC3)cc1 (stereo unspecified),.,-0.9,13.6,7.0
CC1CN(c2sc(S(C)(=O)=O)nc2S(=O)(=O)c2ccc(Cl)cc2)CC(C)O1 (stereo unspecified),13.2*,-0.1,-5.8,-2.0
O=c1[nH]c(=S)[nH]c2c1C(c1ccc(Br)cc1)c1c([nH]c(=S)[nH]c1=O)O2,146.6*,0.5,11.0,-1.9
Cc1ccc2nc(-c3ccc4c(c3)OCCO4)cn2c1,2.5,5.3,i,-150.0
O=C(O)c1ccc(OCc2occc2C(=O)O)cc1,17.4*,-0.1,8.4,3.1
CCC1=CC(c2ccccc2)n2ncnc2N1 (stereo unspecified),14.1*,2.8,i,-174.0
Cc1c(C)c(C)c(S(=O)(=O)N2CCSCC2)c(C)c1C,20.0*,0.3,1.8,-0.2
C=CCN=C1NC(c2ccccc2)C(C(=O)OC)=C(C)N1C (stereo unspecified),.,-1.0,-5.7,0.2
